# Bioassay records from PubChem BioAssay.
# Platelet DG rel: modulates dense granule release in human platelets; 300,000 compounds, 0.22% hits; AID 1663; human platelet-rich plasma, SFLLRN dense granule ATP release, luminescence; inhibition, %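 (compounds screened at 7.5 µM in platelet-rich plasma)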;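 active = mean replicate score, as percent of positive control, at or above 50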
# KLF5 inhibitor: kruppel-like factor 5 inhibition | DLD-1 KLF5 promoter-luciferase reporter, luminescence | inhibition, % at 5 µM | 290,000 compounds, 0.23% hits | AID 1700;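 active = inhibition above a per-plate limit of that plate's mean compound inhibition plus 3 SD, cut at about 60% in these data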;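 also: higher means less KLF5 promoter-driven luciferase light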
# Wee1 degr inh: human Wee1 degradation inhibition, primary screen | HeLa Luc-Wee1K328M stability, luciferase luminescence; 100% = proteasome inhibitor MG132 effect | AID 1321 | 220,000 compounds, 1.2% hits | reporter increase, % at 5 µM;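 active = activation above the mean of all tested compounds plus 3 SD, set per screening run, cut at about 8.8% in these data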;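 also: cells exposed to compound for 20 h before luminescence read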
# Target sequence (P30291 whole entry K328M): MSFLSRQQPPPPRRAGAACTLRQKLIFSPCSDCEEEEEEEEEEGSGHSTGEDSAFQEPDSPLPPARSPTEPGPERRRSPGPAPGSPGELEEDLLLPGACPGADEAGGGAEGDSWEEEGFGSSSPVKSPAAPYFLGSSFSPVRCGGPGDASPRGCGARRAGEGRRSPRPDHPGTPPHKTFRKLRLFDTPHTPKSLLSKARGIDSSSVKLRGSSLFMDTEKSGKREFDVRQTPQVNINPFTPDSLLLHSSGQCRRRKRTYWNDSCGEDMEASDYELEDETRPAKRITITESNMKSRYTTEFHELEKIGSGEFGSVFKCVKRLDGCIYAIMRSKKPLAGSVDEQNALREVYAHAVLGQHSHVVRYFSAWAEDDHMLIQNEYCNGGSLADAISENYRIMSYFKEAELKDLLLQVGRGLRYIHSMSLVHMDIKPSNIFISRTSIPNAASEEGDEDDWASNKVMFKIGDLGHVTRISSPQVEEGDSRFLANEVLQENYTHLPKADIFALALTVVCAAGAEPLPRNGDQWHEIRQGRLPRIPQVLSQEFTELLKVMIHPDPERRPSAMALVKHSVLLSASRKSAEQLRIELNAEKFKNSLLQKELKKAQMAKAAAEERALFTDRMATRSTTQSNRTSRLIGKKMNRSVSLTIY
# HIF act: HIF pathway transcriptional activation; activation, % at 7.5 µM (by protocol); AID 1910; U2OS HRE-luciferase reporter, luminescence; normalized: DMSO 0%, desferrioxamine 100%; 300,000 compounds, 0.32% hits;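 active = mean activation of at least 10% of the iron chelator positive control signal, with at least half of replicates also reaching 10%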
# aSyn 5UTR inh: MLPCN primary screen, SNCA 5' untranslated region. alpha-synuclein 5'UTR reporter, inhibitor activity. inhibition, % (tested at 7.5 µM). 300,000 compounds, 0.82% hits. AID 1813; in the data active = inhibition above about 60%;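 also: H4 neuroglioblastoma cells stably carrying SNCA 5'UTR luciferase fusion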
# A number is an active result; i = inactive; nt = no result given. Sampled rows, rich in hits. Any-hit rate of the full collection: about 2.1%.
SMILES,Platelet DG rel,KLF5 inhibitor,Wee1 degr inh,HIF act,aSyn 5UTR inh
COc1ccc(OC)c(-c2cc(C(=O)NCCCn3ccnc3)no2)c1,i,i,i,i,i
Cc1cc(C(=O)CSc2cccc[n+]2[O-])c(C)n1-c1ccc(Br)cc1,i,i,9.6,i,i
O=C(NCc1ccco1)C1CCCN1S(=O)(=O)c1ccc2ccccc2c1 (centres undefined),i,i,i,i,i
Cc1ccoc1C(=O)Nc1ccc(CC(=O)O)cc1,i,i,i,i,84
O=[N+]([O-])c1cc(CN2CCN(c3cccc(C(F)(F)F)c3)CC2)c2cccnc2c1O,i,i,i,i,71
CCOc1ccccc1NC(=O)CSc1ncnc2c1oc1ccccc12,i,i,i,69.0,i
Cc1cccc(N2CCN(S(=O)(=O)c3ccc4c(c3)CCCN4C(=O)C3CCC3)CC2C)c1 (centres undefined),i,i,nt,i,i
O=C(N/N=C/c1cc([N+](=O)[O-])ccc1Cl)c1cc(-c2ccccc2)nc2ccccc12,i,i,i,i,i
O=C(O)Cc1ccc(NC(=O)Nc2ccc(Br)cc2)cc1,i,i,i,i,i
Cc1ccc(S(=O)(=O)N2CCN(C(=O)CCC(=O)NCc3ccc(F)cc3)CC2)cc1,i,i,9.4,i,i
Oc1ccc(CNc2ccccc2F)c2cccnc12,i,i,i,i,87
CCOC(=O)C1CCN(c2ccc([N+](=O)[O-])cc2S(=O)(=O)N2CCOCC2)CC1,i,i,nt,i,i
O=C(COC(=O)c1ccncc1)Nc1cc(Cl)c(Cl)cc1Cl,nt,i,i,nt,nt
O=C1NC(=O)/C(=C\c2ccc(O)cc2O)S1,i,i,i,i,i
CC(=O)Nc1nc(C)c(-c2csc(Nc3cccc([N+](=O)[O-])c3)n2)s1,i,i,i,i,67
Cc1cccc(Nc2nc(-c3ccc(F)cc3)cs2)n1,i,i,nt,i,i
NNC(=O)c1nn(-c2ccccc2)cc1O,i,i,i,i,83
COCCCNC(=O)CNC(=S)N(Cc1ccccc1F)C1CCCCC1,i,i,i,i,i
O=S(=O)(c1cccc(C(F)(F)F)c1)N1CCC(c2cc(-c3cccc4ccccc34)n[nH]2)CC1,i,i,i,i,i
CCC(C)NC(=O)CC(NS(=O)(=O)c1ccc(NC(C)=O)cc1)C(C)C (centres undefined),i,i,9.8,i,i
CNC(=O)CS(=O)CC(=O)Nc1cc(OCCOC)c(Cl)cc1Cl (centres undefined),i,i,8.9,i,i
O=C(NNC1=Nc2ccccc2SC1)c1ccc(F)cc1,i,i,i,i,i
CC(C)(C)c1ccc2c(c1)OC(C(=O)N/N=C/c1ccc([N+](=O)[O-])o1)CO2 (centres undefined),i,i,i,i,i
COc1ccc(C(=O)Nc2ccc(N3CCCC3)cc2)cc1OC,79,i,nt,i,i
Cc1[nH]nc2c1C(C(C)c1ccccc1)C(C#N)=C(N)O2 (centres undefined),i,i,i,i,i
SMILES,Platelet DG rel,KLF5 inhibitor,Wee1 degr inh,HIF act,aSyn 5UTR inh
CN1CCN(C(c2ccc(Br)cc2)c2cc(Cl)c3cccnc3c2O)CC1 (centres undefined),i,i,nt,i,67
CC1=Nc2cc(C(=O)NCCCOC(C)C)ccc2Sc2ccccc21,i,i,i,i,i
O=C(O)COc1ccc(-c2nccc(-c3ccccn3)n2)cc1,i,i,i,i,72.1
Cc1ccc2nc3sc(C(=O)N4CCOCC4)c(N)c3cc2c1,i,i,i,i,99.7
CCC(NC(=S)NCc1ccc(F)cc1)c1ccc(C)cc1 (centres undefined),i,i,nt,i,i
COc1cccc(N(C(=O)c2csnn2)C(C(=O)NC2CCCC2)c2ccccc2)c1 (centres undefined),i,i,nt,i,i
CCNCc1cc(Cl)cc(OC)c1OC(C)C,i,i,9.2,i,i
Cc1ccc(NCc2ccccc2O)cc1C,i,i,10,i,i
Cc1nn(C)c2ncc(C(=O)c3cc(F)ccc3O)cc12,i,i,i,i,i
CC(NC(=O)C(=O)NCCC1=CCCCC1)c1ccccc1 (centres undefined),i,i,8.8,i,i
CCCCn1c(N)c(N(CCOC)C(=O)c2cccc(S(=O)(=O)N(C)c3ccc(C)cc3)c2)c(=O)[nH]c1=O,i,nt,nt,i,i
O=C(N/N=C/c1ccccn1)c1ccc(N/N=C/c2ccccn2)cc1,i,i,i,i,i
CN(Cc1ccc(F)cc1)C(=O)c1cccc(OCc2ccccc2)c1,i,i,nt,i,i
Cc1ccc(S(=O)(=O)/N=C(/Nc2cccc3ccccc23)c2ccc(F)cc2)cc1,i,i,nt,i,i
